# According to PubChem BioAssay AID686979 (National Center for Advancing Translational Sciences (NCATS), 2013):
# Hit rate of the full screen: of about 420,000 compounds, about 50,000 (12%) were called active. Entries that show only a call come without a potency. Another 26% or so got no clear call; they are omitted. The call rests on the fitted dose curve; in most records, active means well fitted inhibition curve with a large enough effect; inconclusive means small, poorly fitted or top-dose-only effect; inactive means flat fitted curve, though single readings scatter. This excerpt belongs to a sample that is enriched for actives.
# Experiment: qHTS for Inhibitors of human tyrosyl-DNA phosphodiesterase 1 (TDP1): qHTS in cells in presence of CPT; further: nearly all actives have a fitted effect of over 55% in size
# Settings: chicken DT40 Tdp1-/-;hTDP1 cells + 20 nM CPT, ATP luminescence, 48 h; series mostly up to 46.2 µM
# In short: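 Chicken DT40 Tdp1-/- cells stably complemented with human TDP1 were seeded at 400 cells/well in medium containing 20 nM camptothecin, exposed to pin-transferred compounds, and grown at 37 °C for at least 48 hr. Viability was read as ATP luminescence.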
# Potency means the concentration at half of the fitted maximal effect.
row,Compound,Potency
1,COc1ccc(CCNC(=O)COC(=O)Cc2cc(OC)c(OC)c(OC)c2)cc1,inactive
2,COc1ccccc1C(=O)Nn1c(-c2cccs2)nc2ccccc2c1=O,18.4 µM (active)
3,CC1C(=O)N(Cc2cn(CC3CCCCC3)nn2)CCS(=O)(=O)N1Cc1ccc(-c2cccc(N(C)C)c2)cc1 (stereo not given),4.61 µM (active)
4,Cc1oc2c(F)c(F)c(F)c(F)c2c1S(=O)(=O)Nc1cccc(C(F)(F)F)c1,11.6 µM (active)
5,CCCCOCCCNC(=O)C[C@@H]1C[C@@]2(C(=O)OCC)CCCC=C2N(CCC2=CCCCC2)C1=O,13 µM (active)
6,COc1ccc(C(=O)C2CCCN(C(=O)c3ccc(OC)o3)C2)c(C)c1 (stereo not given),20.6 µM (active)
7,OC(c1nc2ccc(F)cc2[nH]1)C(O)c1nc2ccc(F)cc2[nH]1 (stereo not given),inactive
8,Cn1cnc([N+](=O)[O-])c1Nc1ccccc1O,inactive
9,CC1CCCCC1NC(=O)c1cc(=O)[nH]c2ccccc12 (stereo not given),inactive
10,COc1ccc(C2Nc3ccccc3C(=O)N2c2ccc(F)cc2)cc1Cn1nnc2ccccc21 (stereo not given),inactive
11,Cc1ccc(NC(=O)CCCn2c(=O)c3cccn3c3ccccc32)cc1Cl,inactive
12,COc1ccc(-c2cc(=O)oc3cc(OC(C)C(=O)NCC4CCC(C(=O)O)CC4)ccc23)cc1 (stereo not given),inactive
13,CCOC(=O)c1c(NC(=O)CNC2CCCc3ccccc32)sc(C(N)=O)c1C (stereo not given),23.1 µM (active)
14,O=C(CC1C(=O)N(c2ccccc2)C(=O)N1CCc1cccs1)Nc1ccc(F)cc1 (stereo not given),inactive
15,COCCNc1cc(-c2c(C)noc2C)ncn1,inactive
16,COc1cc(C2C3=C(CCCC3=O)OC3=C2C(=O)CCC3)ccc1OCC(=O)Nc1ccccc1,inactive
17,CN1CCN(c2ccncc2S(=O)(=O)N2CCCC2)CC1,inactive
18,CNC(=O)c1cccc2nc3ccccc3nc12,inactive
19,COc1ccc([N+](=O)[O-])cc1NC(=O)COC(=O)/C=C/c1ccco1,inactive
20,COc1ccccc1/C=C/C=N/n1c(-c2ccc(Cl)cc2Cl)n[nH]c1=S,inactive
21,COC(=O)[C@H]1[C@H]2C[C@H]3c4[nH]c5ccccc5c4CCN3C[C@@H]2CC[C@@H]1O,inactive
22,CCCCCn1c(=O)c(C(=O)OCC)c(Cl)c2ccccc21,inactive
23,O=C(CCc1ccccc1Cl)Nc1ccc(S(=O)(=O)Nc2nccs2)cc1,inactive
24,CN(Cc1ccco1)c1cc(-c2ccccc2C(F)(F)F)ncn1,inactive
25,COc1cc(CNCc2ccc(OC)c3ccccc23)cc(OC)c1OC,9.2 µM (active)

row,Compound,Potency
1,CS(=O)(=O)c1ccccc1C(=O)Nc1ccc2sccc2c1,inactive
2,Cc1ccc(/C(N)=N/OC(=O)COc2ccc(Cl)c(C)c2)cc1,inactive
3,O=C(NCCO)c1cccc(-c2cccc3nccn23)c1,inactive
4,CC(=O)c1c(C)n(-c2ccc(C)cc2)c2ccc(O)cc12,inactive
5,CCCSc1ncc(Cl)c(C(=O)Nc2c(C(=O)Nc3ccccc3)oc3ccccc23)n1,inactive
6,Cc1occc(=O)c1OCc1ccc(F)cc1,inactive
7,CN1CCN(C(=O)C2=C[C@H](c3ccc4c(c3)OCO4)C[C@H](OCc3ccc(CO)cc3)O2)CC1,inactive
8,CC(=O)Nc1cccc(-c2cc(NC=O)c3ncc(-c4ccc(F)c(Cl)c4)n3c2)c1,23.1 µM (active)
9,CCOC(=O)CSc1nnc(NC(=O)C2CC(=O)N(c3ccc(F)cc3)C2)s1 (stereo not given),inactive
10,Cc1cnc(C(=O)OCc2c(C)cc(C(C)(C)C)cc2C)cn1,inactive
11,CN(CC(=O)Nc1c(Cl)cccc1Cl)C(=O)CC1OC(=O)c2ccccc21 (stereo not given),inactive
12,CC(Sc1nncs1)C(=O)NCc1ccc2c(c1)OCO2 (stereo not given),inactive
13,COc1ccc(-n2nnnc2CNC(=O)c2ccc3ccccc3c2)cc1,inactive
14,O=C(Nc1ccccc1Cl)N1CCC(CN2CCCCC2)CC1,inactive
15,CC(=O)Nc1sc2c(c1C(c1cccc(F)c1)N1CCN(CCO)CC1)CCCC2 (stereo not given),23.1 µM (active)
16,C=CCn1c(=N)n(CC(O)COc2ccc(OC)cc2)c2ccccc21 (stereo not given),16.4 µM (active)
17,CCN1CCN(c2nc(Nc3cccc(F)c3)nc(N)c2[N+](=O)[O-])CC1,inactive
18,Cc1nc2c(C(=O)NCc3ccc4c(c3)OCO4)c[nH]n2c(=O)c1Cc1ccccc1F,inactive
19,Cn1c(C(=O)Nc2cccc(C(F)(F)F)c2)cc2c(=O)n3ccccc3nc21,14.6 µM (active)
20,CC1=C(C(=O)OCc2ccc(C)cc2)C(c2ccccc2Cl)CC(=O)N1 (stereo not given),13 µM (active)
21,O=C(NCc1ccc(Cl)cc1)c1ccc2c(c1)nnn2C1CCCC1,inactive
22,COc1ccc(C(C)=O)cc1CSc1nc2nc(C)cc(C)n2n1,inactive
23,COc1ccc(-c2nnc(SC(=O)N3c4ccccc4Sc4ccccc43)o2)cc1,8.2 µM (active)
24,Cc1nn(-c2ccccc2)c(C)c1NC(=O)COc1ccc(Cl)cc1Cl,16.4 µM (active)
25,COc1ccc(Cl)cc1-n1c(CCC(=O)O)ccc1-c1ccc(C)cc1,inactive

row,Compound,Potency
1,Cc1cc(N2CCOCC2)nc(-c2ccc(Br)cc2)n1,inactive
2,CC1(c2ccccc2)NC(=O)N(CC(=O)N2CC(=O)Nc3ccccc32)C1=O (stereo not given),inactive
3,Cc1ccn2cc(C(=O)NC3CCN(Cc4ccccc4)CC3)nc2c1,inactive
4,O=C(COc1ccc(Cl)cc1Cl)NCCCNC(=O)c1cnccn1,inactive
5,CCOC(=O)C1CCN(S(=O)(=O)c2c(C)noc2C)CC1,inactive
6,CC(C)=CC1C(C(=O)O)C1(C)C (stereo not given),inactive
7,CC(C)(C)OC(=O)C[C@@H]1C/C=C\C[C@@H](CC(=O)NCCO)C(=O)N[C@H](Cc2c[nH]c3ccccc23)COC1=O,inactive
8,C/C(CC(=O)NCc1ccc(Cl)cc1)=N\NC(=O)COc1ccc(C)cc1Br,16.4 µM (active)
9,CC(=O)Nc1ccc(NC(=O)CN2C(=O)COc3ccc(S(=O)(=O)N4CCCCC4)cc32)cc1,inactive
10,COc1ccc(S(=O)(=O)N2CCN(c3ncnc4c(-c5ccccc5)nsc34)CC2)cc1,16.4 µM (active)
11,Nc1ccccc1C(=O)NC1CCCCNC1=O (stereo not given),inactive
12,COc1ccccc1N(CC(=O)Nc1ccc(C(F)(F)F)cc1)S(C)(=O)=O,inactive
13,COc1ccc(N(C)C(=O)CCS(=O)(=O)c2cccc3nsnc23)cc1,inactive
14,Cc1cc(C(=O)COC(=O)C2CC2)c(C)n1-c1ccc(F)cc1,inactive
15,Cc1[nH]c2ccccc2c1C(=O)C(=O)N(C)c1ccccc1,inactive
16,Cc1ccc(Cl)cc1NC(=O)NC1COc2ccccc2C1 (stereo not given),inactive
17,COc1ccc(C(=O)CSc2nnc(NC(=O)C3CC(=O)N(c4cccc(OC)c4)C3)s2)cc1 (stereo not given),inactive
18,Cc1ccc(S(=O)(=O)N2CCN(C(=O)COC(=O)c3c(C)noc3C)CC2)c(C)c1,inactive
19,CCN(CC)C(=O)Cn1cc(S(=O)(=O)CC(=O)NCc2ccc3c(c2)OCO3)c2ccccc21,inactive
20,CCOc1ccccc1N(CC)C(=O)c1cc2ccc3cccnc3c2[nH]1,5.8 µM (active)
21,C=CCn1c(SCc2c(C)noc2C)nc2sc3c(c2c1=O)CCC(C)C3 (stereo not given),14.6 µM (active)
22,CCCC(=O)N1CCC1(C)C(=O)NS(=O)(=O)c1ccc(Cl)cc1 (stereo not given),inactive
23,O=C(/C=C/Sc1ncn[nH]1)c1ccc(Cl)cc1,2.31 µM (active)
24,COc1ccc(NC(=O)CCCc2nnc3n(CCC(C)C)c(=O)c4sccc4n23)c(OC)c1,inactive
25,O=C1c2oc3ccccc3c(=O)c2C(c2cccc(O)c2)N1c1ccccn1 (stereo not given),20.6 µM (active)

row,Compound,Potency
1,CCOC(=O)c1c(C)n(C)c2ccc(OC)c(NC(=O)CN3CCC4(CC3)OCCO4)c12,inactive
2,CCc1c(Nc2ccccc2C)nc(N)[nH]c1=O,inactive
3,CC(C)Cn1c(=O)c2ccccc2n2c(CCC(=O)N3CCN(c4cccc(Cl)c4)CC3)nnc12,10.3 µM (active)
4,Cc1csc(NC(=O)CSc2nc(=O)cc(N)n2-c2ccc(F)cc2)n1,inactive
5,COc1ccccc1-n1c(CNC(=O)c2ccccc2)nnc1SCC(=O)Nc1nnc(C)s1,inactive
6,CCNC(=O)Cn1nc(C)n2c(cc3c(OC)cccc32)c1=O,inactive
7,CCOCCOCCC(C(=O)O)P(=O)(c1ccccc1)c1ccccc1 (stereo not given),inactive
8,CSCCC(NC(=O)c1ccco1)C(=O)Nc1cc(C)ccn1 (stereo not given),inactive
9,Cc1ccc(CCNC(=O)c2ccc3c(c2)nc2n3CCC(C)C2)cc1 (stereo not given),inactive
10,Cc1ccc(C)c(C(C)NC(=O)C2CCCO2)c1 (stereo not given),inactive
11,CC(=O)c1ccc(NC(=O)c2cc(-c3cccs3)on2)cc1,inactive
12,CCOC(=O)N1CCN(C(=O)C2CCN(Cc3ccc(OC)cc3OC)CC2)CC1,inactive
13,COc1ccc2oc(=O)c(-c3cn4c(n3)sc3cc(OC)ccc34)cc2c1,inactive
14,CCCC(=O)C1CCN(Cc2ccccc2)CC1,inactive
15,Cc1csc(=NC(=O)c2ccccc2)n1CCO,inactive
16,CCOC(=O)C1CCN(Cc2c(C(=O)N3CCOCC3)nc3c(C)cccn23)CC1,inactive
17,CC(=O)c1sc(N/N=C\c2ccc(C)cc2)nc1C,inactive
18,COc1ccc(NC(=O)CN(C)CC(=O)Nc2cccc(C(F)(F)F)c2)cc1,inactive
19,CC1=C(N2CCN(c3ncccn3)CC2)CCC1=O,inactive
20,CCC(C)N1CC(=O)N2Cc3[nH]c4ccccc4c3C[C@H]2C1=O (stereo not given in full),inactive
21,C[C@@H]1CN([C@H](C)CO)C(=O)CCCn2nncc2CO[C@@H]1CN(C)C(=O)OCc1ccccc1,inactive
22,COc1ccc2oc(-c3ccc(C)c(NC(=O)c4sc5ccccc5c4Cl)c3)nc2c1,inactive
23,CC1CCN(C(=O)CSc2nnc(-c3ccco3)n2N)CC1,inactive
24,O=C1C=CC(=O)N1c1ccc(N2CCCCC2)cc1,1.16 µM (active)
25,COc1cccc(NC(=O)NCc2ccc(F)cc2)c1,inactive
